A short description of this experiment: InCell qHTS Assay for Inhibitors of the mTORC1 Signaling Pathway in MEF (Tsc2-/-, p53-/-) Cells: Hit Validation.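 Also: phospho-S6 Ser235/236 signal normalized to propidium iodide cell count per well; nearly all actives have a fitted effect of over 75% in size.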 As to conditions: phospho-rpS6 immunofluorescence, 24 h; activity change, negative = inhibition: at 38.3 µM (top of the series).

Results filed as inconclusive are left out. Active and inactive are the calls of the source. Calls follow the shape of the dose curve; as a rule, active = well fitted inhibition curve with a large enough effect; inconclusive = small, poorly fitted or top-dose-only effect; inactive = no such curve, though single readings can be large or run the other way.
Potency is read from the fitted curve at half-maximal effect.

With `COc1ccc(Nc2nc(N)c3cc(OC)c(OC)cc3n2)cc1`, the activity change, negative = inhibition was -100%. Turning to `Nc1nc(Nc2ccccc2F)sc1C(=O)c1ccc(Cl)cc1`, the activity change, negative = inhibition is -100%.

As for `Cc1cccc(OCc2ccc(-c3nc(C#N)c(NCCN(C)C)o3)o2)c1`, the activity change, negative = inhibition is -100%. With `COc1ccc(S(=O)(=O)N(Cc2nc(-c3cccc(C)c3)no2)C2CCCCC2)cc1`, the activity change, negative = inhibition is -100%.

As for `Nc1c(C(=O)NCc2ccccc2)nnn1Cc1cccc(Br)c1`, the activity change, negative = inhibition was -100%. On to `COc1ccc(-c2ccc(CCC(=O)O)n2-c2cc(Cl)ccc2O)cc1`, for which the activity change, negative = inhibition was -100%. On to `CC(C(=O)NCc1cccc(Br)c1)n1ncn2cccc2c1=O` (stereo not given), for which the activity change, negative = inhibition is -100%. As for `Cc1ccc(S(=O)(=O)c2nnn3c2nc(NC2CCCCC2)c2sccc23)cc1C`, the activity change, negative = inhibition was -100%. `CCC1=Nc2cc(C(=O)NC3CCCC3)ccc2Sc2ccc(Br)cc21`: the activity change, negative = inhibition is -100%. On the same count and under the same terms, next, `CCc1ccccc1NC(=O)CSCc1cnn(-c2ccccc2)c1-n1cccc1`: -100%; `Cc1nn(CCCC(=O)NCc2cccc(Cl)c2)c(=O)c2c1sc1ccccc12`: -100%. The same measure, in the same setting: then `COc1ccc(OCc2nc3c4c(-c5ccccc5)c(-c5ccccc5)oc4ncn3n2)cc1`, with -100%; and `COc1ccc(S(=O)(=O)Nc2ccc3oc4c(c3c2)CCCC4)cc1`, with -100%; and `Cc1ccc(S(=O)(=O)c2nnn3c2nc(NCc2cccs2)c2sccc23)cc1`, with -100%.

Regarding `O=C(CN(CCc1ccccc1)S(=O)(=O)c1ccccc1)NCc1ccc(Cl)cc1`, the activity change, negative = inhibition is -100%.

Turning to `CCOc1cc(C(Nc2cc(C)ccn2)c2ccc3cccnc3c2O)ccc1OC` (stereo not given), the activity change, negative = inhibition is -100%.

For the molecule `CCOC(=O)c1c(C)n(-c2ccccc2)c2ccc(OC(=O)c3ccccc3)cc12`, the activity change, negative = inhibition is -100%. Consider `CCOC(=O)c1ccc(NC(=O)c2nc(S(=O)(=O)Cc3ccccc3)ncc2Cl)cc1`, for which the Potency was 4.14 µM (active). Regarding `CCOC(=O)Cc1ccc(NC(=O)n2ncc3cc(Cl)ccc32)cc1`, the activity change, negative = inhibition was -100%. With `O=C(Nc1ccc(-c2cc(C(F)(F)F)nn2-c2ccccc2)cc1)c1cccc(F)c1`, the activity change, negative = inhibition was -100%. Turning to `O=C(c1ccc(CS(=O)c2ccccc2Cl)o1)N1CCN(c2cccc(C(F)(F)F)c2)CC1` (stereo not given), the activity change, negative = inhibition was -28.2%. With `O=C(Nc1ccc(F)c(Cl)c1)c1cc(S(=O)(=O)N2CCCc3ccccc32)ccc1F`, the activity change, negative = inhibition is -100%. Turning to `O=C(/C=C/c1ccco1)Nc1ccc(Cl)c(-c2nc3cc(Cl)ccc3o2)c1`, the activity change, negative = inhibition is -100%.

In the case of `COc1ccc(C)cc1NC(=O)CSc1ccc(-c2ccccn2)nn1`, the activity change, negative = inhibition was -100%. For the molecule `COc1cc(CNc2ccc3c(c2)ncn3C(C)C)cc(OC)c1OC`, the activity change, negative = inhibition is -100%. `CCN1CCN(c2ccc(NS(=O)(=O)c3c(C)nc4sccn4c3=O)cc2Cl)CC1`: the activity change, negative = inhibition was -100%. `CCN1C(=O)c2ccccc2Sc2ccc(NC(=O)Cc3ccc(OC)cc3)cc21`: the activity change, negative = inhibition was -100%. Turning to `CCCN1C(=O)C(Cc2nc3ccccc3c(=O)n2CC)c2cc(Br)ccc21` (stereo not given), the activity change, negative = inhibition was -100%.

Consider `CCNS(=O)(=O)c1ccc(NC(=O)CSc2nc(-c3ccco3)cc(C(F)(F)F)n2)cc1`, for which the activity change, negative = inhibition was -13.9%.

For `COc1ccc(C(=O)c2sc(Nc3ccccc3)nc2N)cc1`, the activity change, negative = inhibition was -100%. With `Cc1ccc(NC(=O)c2nc(S(=O)(=O)Cc3cccc(C)c3)ncc2Cl)cc1`, the Potency was 14.7 µM (active). The same measure, in the same setting: then `CN(c1ccccc1)S(=O)(=O)c1ccc(NC(=O)c2nc(S(C)(=O)=O)ncc2Cl)cc1`, with 2.07 µM (active). Consider `O=S(=O)(c1ccccc1)n1nc(-c2ccc(Cl)cc2)nc1NCc1ccccc1`, for which the activity change, negative = inhibition is -5.06%. For the molecule `Cc1ccc(C)c(CN2C(=O)C(=O)c3ccccc32)c1`, the activity change, negative = inhibition was -100%.

Turning to `CCN(CCCNC(=O)c1cc2c(=O)[nH]c3ccccc3c2s1)c1ccccc1`, the activity change, negative = inhibition was -100%. Turning to `CCN(CC)c1ccc(NC(=O)CN(C)S(=O)(=O)c2cccc3nsnc23)c(C)c1`, the activity change, negative = inhibition was -100%. On the same count and under the same terms, next, `CCCCOc1cccc(C(=O)N(Cc2cccs2)c2ccc(OC)cc2)c1`: -3.36%. For the molecule `CCc1ccc(NC(=O)C2CCCN(S(=O)(=O)c3c(C)noc3/C=C/N(C)C)C2)cc1` (stereo not given), the Potency is 14.7 µM (active). For `COc1ccc(C(=O)Nc2ccc3c(c2)N(C)C(=O)c2ccccc2S3)cc1OC`, the activity change, negative = inhibition is -100%. Turning to `CCc1ccc(-c2nc(CSCC(=O)NCc3ccc(C)cc3)c(C)o2)cc1`, the activity change, negative = inhibition was -100%. On to `O=C(Nc1ccc2oc(-c3ccc4ccccc4c3)nc2c1)c1cc(Br)ccc1Cl`, for which the Potency was 18.5 µM (active). Turning to `CCOc1cc(-c2nnc(SCC(=O)NCc3ccccc3)nc2-c2ccc(OC)c(OCC)c2)ccc1OC`, the activity change, negative = inhibition is -100%. Turning to `Cc1cccc(N(CC(=O)NCCSc2ccc(Cl)cc2)S(=O)(=O)c2ccccc2)c1C`, the activity change, negative = inhibition is -100%. In the case of `Brc1ccc(Nc2c3c(nc4nncn24)CCC3)cc1`, the activity change, negative = inhibition was -100%.

In the case of `CCCCS(=O)(=O)c1oc(-c2ccc(F)cc2)nc1S(=O)(=O)c1ccccc1`, the Potency was 2.07 µM (active).

These data come from PubChem BioAssay AID651791 (National Center for Advancing Translational Sciences (NCATS), 2012).
